MITF act = activators of MITF-driven TRPM1 promoter reporter, primary screen, cell-based, SK-MEL-5, luciferase, single point; 300,000 compounds, 0.75% hits; SK-MEL-5 TRPM1-promoter luciferase, 24 h; % of positive control, neutral wells = 0; AID 588334, 2011; activation, % at 12.5 µM;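 active means mean activation of at least 80% with every replicate also reaching 80%; inconclusive means mean reaches 80% but some replicate falls short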
Wnt bcat act = Wnt/beta-catenin pathway activators, primary screen, cell-based, plate reader, single point | Wnt/beta-catenin reporter cell assay, activator | 300,000 compounds, 1.2% hits | activation, % at 9.35 µM; in the data active means activation above about 30%, passing the limit was not always enough; inconclusive means no clear call, values can overlap the other calls
esBAF inh = Bmi1 luciferase reporter increase in mESCs, primary screen, esBAF inhibitor project, mouse ES cells, Bmi1 luciferase knock-in, single point; reporter increase, % at 12.5 µM; 24 h; 100% = twice the neutral-well signal; 350,000 compounds, 2% hits; in the data active means activation above about 40%; inconclusive means no clear call, values can overlap the other calls;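 further: a rise in the Bmi1 reporter signal indicates esBAF inhibition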
AHR activator = AHR activators, primary screen, cell-based, luminescence, luciferase reporter, human | AID 2796, 2010 | Aryl hydrocarbon receptor (Homo sapiens), P35869 | AHR-responsive luciferase reporter cells | 320,000 compounds, 2.5% hits | activation, % at 5 µM; in the data active means activation above about 47%
Target sequence (P35869 whole entry, looked up): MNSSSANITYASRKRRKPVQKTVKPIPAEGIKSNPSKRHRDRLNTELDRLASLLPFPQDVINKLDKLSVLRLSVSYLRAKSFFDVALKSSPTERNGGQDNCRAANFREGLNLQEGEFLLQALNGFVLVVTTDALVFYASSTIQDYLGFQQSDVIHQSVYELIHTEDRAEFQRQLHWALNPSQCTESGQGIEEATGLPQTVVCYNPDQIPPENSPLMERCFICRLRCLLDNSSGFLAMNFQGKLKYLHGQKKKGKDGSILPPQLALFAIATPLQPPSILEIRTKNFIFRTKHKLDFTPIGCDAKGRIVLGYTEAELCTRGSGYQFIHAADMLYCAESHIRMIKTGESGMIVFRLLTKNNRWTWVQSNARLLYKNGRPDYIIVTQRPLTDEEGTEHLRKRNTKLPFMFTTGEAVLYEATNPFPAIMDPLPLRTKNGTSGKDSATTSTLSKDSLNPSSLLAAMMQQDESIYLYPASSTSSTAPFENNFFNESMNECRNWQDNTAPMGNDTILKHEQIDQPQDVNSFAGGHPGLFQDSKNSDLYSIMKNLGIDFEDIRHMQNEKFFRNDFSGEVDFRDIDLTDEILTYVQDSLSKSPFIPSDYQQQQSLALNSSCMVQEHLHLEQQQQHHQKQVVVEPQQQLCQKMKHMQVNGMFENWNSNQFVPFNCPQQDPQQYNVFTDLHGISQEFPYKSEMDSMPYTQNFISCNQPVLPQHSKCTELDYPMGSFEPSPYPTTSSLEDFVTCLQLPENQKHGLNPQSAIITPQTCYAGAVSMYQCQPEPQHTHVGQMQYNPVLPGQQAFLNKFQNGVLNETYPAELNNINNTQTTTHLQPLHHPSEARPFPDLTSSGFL
GAA850 FXN act = FXN promoter activators, primary screen, cell-based, luciferase luminescence, HEK293 lucGAA850; HEK293 lucGAA850 FXN promoter luciferase reporter, 24 h; percent of 10 µM SAHA response; activation, % at 6 µM; 360,000 compounds, 0.56% hits; AID 540364, 2011;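 active means activation above the average of all compounds screened plus 3 SD, cutoff fixed separately per campaign, cut at about 7.5% in these data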
esBAF Ring1 qPCR = Ring1 mRNA increase in mouse ESCs, confirmation, esBAF inhibitor project, cell-based, mouse ESC, RT-qPCR, cherry-pick. 550 tested, under 10 active. shares compounds with esBAF inh. AID 743176, 2013. fold change at 33 µM. mouse ESC E14, Ring1 mRNA RT-qPCR fold change;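 active means Ring1 gene expression raised more than 2-fold over untreated cells in both replicates at either tested dose; inconclusive means only one replicate above 2-fold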;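 further: Ring1 transcript normalised to actin housekeeping signal by TaqMan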
Fgf4 repress = Fgf4 mRNA decrease in mouse ESCs, confirmation, esBAF inhibitor project, cell-based, mouse ESC, RT-qPCR, cherry-pick. mouse ESC E14, Fgf4 mRNA qPCR fold change; active compounds read low. 550 compounds, 4% hits. AID 743177, 2013. shares compounds with esBAF inh. Fgf4 expression fold change at 33 µM;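 active means Fgf4 expression under 0.8 fold of control in both repeat measurements at one or both tested doses; inconclusive means under 0.8 fold in just a single repeat measurement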;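 further: Fgf4 transcript normalised to actin in duplex TaqMan qPCR; cells exposed to compound for 24 h before lysis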
esBAF Bmi1 qPCR = esBAF inhibition via Bmi1 de-repression, confirmation, cell-based, RT-qPCR, mouse ESC, single point, cherry-pick. fold change at 33 µM. 550 tested, under 10 active. mouse ESE14 ES cells, Bmi1 mRNA qPCR fold; active compounds read high. shares compounds with esBAF inh. AID 743180, 2013;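 active means Bmi1 expression fold change above 6 at either tested concentration, seen in replicate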;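 further: higher fold means more Bmi1 de-repression and stronger esBAF inhibition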
A549 tox SP = A549 cell cytotoxicity, cytotoxicity control, plate reader, single point, cherry-pick. shares compounds with esBAF inh. cell viability change % (negative = cytotoxic), % at 25 µM, hits read low. 550 tested, under 10 active. AID 743188, 2013; call rule not given here
HepG2 cytotox SP = HepG2 cell cytotoxicity, cytotoxicity control, plate reader, single point, cherry-pick | shares compounds with esBAF inh | active compounds read low | activity change, negative = inhibition, % at 25 µM | 550 compounds, 4% hits; in the data active means activity change below about -50%
HEK293 tox SP = HEK293 cell cytotoxicity, cytotoxicity control, plate reader, single point, cherry-pick | shares compounds with esBAF inh | activity change, negative = inhibition, % at 25 µM, hits read low | 550 compounds, 3% hits | AID 743190, 2013; in the data active means activity change below about -38%, passing the limit was not always enough
Hits are given with their value; - = inactive; ? = inconclusive; . = no result given. Compounds with a hit are over-represented: about 4.2% of the library has one in this group of screens.

SMILES	MITF act	Wnt bcat act	esBAF inh	AHR activator	GAA850 FXN act	esBAF Ring1 qPCR	Fgf4 repress	esBAF Bmi1 qPCR	A549 tox SP	HepG2 cytotox SP	HEK293 tox SP
Cc1noc(C)c1S(=O)(=O)Nc1cccc2c1O[C@H](CN(C)CC1CCCCC1)[C@H](C)CN([C@H](C)CO)C2=O	.	.	-	.	.	.	.	.	.	.	.
O=C(Nc1ccc2oc(-c3cccc(F)c3)nc2c1)c1ccccc1F	-	-	.	-	-	.	.	.	.	.	.
Cc1ccc(NC(=O)C(=O)Nc2ccc(C)cn2)nc1	-	-	57	-	-	-	-	-	-	-	-
COc1ccc(NC(=O)N(C)C[C@H]2OCCCC[C@@H](C)Oc3ccc(NS(=O)(=O)c4ccc(Cl)cc4)cc3C(=O)N([C@@H](C)CO)C[C@@H]2C)cc1	.	.	-	.	.	.	.	.	.	.	.
Clc1ccc(-c2cnnc(-c3ccccn3)n2)cc1	?	-	83	-	-	-	-	-	-	-	-
COc1ccc(-c2nnn(Cc3ccccc3)n2)cc1	-	-	79	-	-	-	-	-	-	-	-
Oc1cccc(/C=N/N2CCCCC2)c1O	-	?	61	-	-	-	-	-	-	-	-
O=S(=O)(Nc1cccc(-c2ccc(N3CCCCCC3)nn2)c1)c1ccccc1F	-	-	.	-	-	.	.	.	.	.	.
COCC(=O)NC[C@H]1[C@@H](c2ccccc2)[C@@H](CO)N1C(C)=O	.	.	-	.	.	.	.	.	.	.	.
CN(C)c1ccc(-c2ccc3oc(-c4ccsc4)cc(=O)c3c2)cn1	124	38	69	-	-	-	-	-	-	-	-
Cc1ccsc1CN(C)C(=O)C1CCC(=O)N(CCc2cccc(F)c2)C1 (stereo unspecified)	-	-	65	-	-	-	-	-	-	-	-
C[C@@H]1CN([C@@H](C)CO)C(=O)c2cc(/C=C/c3ccccc3)cnc2O[C@H]1CN(C)C(=O)CN1CCOCC1	.	.	-	.	.	.	.	.	.	.	.
Oc1ccccc1C=NN1CCCCCC1	-	-	77	.	-	-	-	-	-	-	-
CNC[C@H]1OCCCC[C@H](C)Oc2ccc(NS(=O)(=O)c3ccc(C)cc3)cc2C(=O)N([C@H](C)CO)C[C@@H]1C	.	.	-	.	.	.	.	.	.	.	.
CC(=O)Nc1ccc2c(c1)CCc1ccccc1-2	-	-	-	-	-	.	.	.	.	.	.
Cn1c2ccccc2c(=O)c2cc(C#Cc3ccsc3)ccc21	-	-	62	-	-	-	?	-	-	-	-
C[C@@H]1CN([C@@H](C)CO)C(=O)c2cc(NC(=O)Nc3ccc(C(F)(F)F)cc3)ccc2O[C@@H](C)CCCCO[C@@H]1CN(C)Cc1ccccc1	.	.	-	.	.	.	.	.	.	.	.
COc1ccc2c(c1OC)C(=O)OC2Nc1nc(-c2cc3cc(Br)ccc3oc2=O)cs1 (stereo unspecified)	144	51	65	-	-	-	-	-	-	-	-
COc1ccc(Cl)cc1NC(=O)c1cc(-c2cc(C)ccc2O)n[nH]1	-	-	-	-	-	.	.	.	.	.	.
COc1cccc(NC(=O)c2ccccc2Br)c1	.	-	57	-	-	-	-	-	-	-	-
O=C(O)CCCN1C(=O)c2cccc3cccc(c23)C1=O	-	-	-	-	-	.	.	.	.	.	.
COCC(=O)N(C)C[C@H]1Oc2cc(C3=CCCCC3)ccc2S(=O)(=O)N([C@@H](C)CO)C[C@H]1C	.	.	-	.	.	.	.	.	.	.	.
Cc1[nH]n(-c2ccccc2)c(=O)c1N=Nc1ccccc1O	-	-	.	.	-	.	.	.	.	.	.

From PubChem BioAssay
